This note sets out measurements from PubChem BioAssay (EPA / NIEHS).

Inconclusive results are not listed. Calls of active or inactive are those of the source. Rule for the calls, unless noted: active = hit-call score of the fitted dose curve at least 0.9, where 1 is the maximum; inactive = score below 0.9.

The nature of assay [1]: ATG_PXRE_CIS: Attagene CIS-FACTORIAL HepG2 Assay for human Pregnane X Receptor Element (PXRE) (AID 2282957). As to conditions: HepG2 Attagene CIS-FACTORIAL PXRE reporter, mRNA; actives raise or lower the signal. The procedure, abridged: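 Using HepG2 transfected with multiple reporter transcription units, endogenous factor-driven transcription was scored as reporter mRNA after 24 h exposure.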

Assay [2] in a line: ATG_PPRE_CIS: Attagene CIS-FACTORIAL HepG2 Assay for human Peroxisome Proliferator-activated Response Element (PPRE) (AID 2282958). Particulars: HepG2 PPRE cis-element reporter, Attagene transcription factor profiling; actives raise or lower the signal. An outline of the steps:
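In this cell-based multiplex, a PPRE cis element drives a reporter sequence in transiently transfected HepG2 cells. Following 24 h treatment, labeled cDNA amplicons are sized and quantified by capillary electrophoresis, with DMSO defining baseline.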

Assay [3] can be described thus: ATG_RORE_CIS: Attagene CIS-FACTORIAL HepG2 Assay for human RAR-related Orphan Receptor Element (RORE) (AID 2282959). As to conditions: HepG2 Attagene cis-factorial RORE reporter, mRNA; actives raise or lower the signal. The procedure, abridged: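 Endogenous factor activity at a cis response element is read as reporter transcript levels in HepG2 cells, 24 h post-dose. Transcripts are quantified by RT-PCR with capillary electrophoresis, and data fitted in both directions against DMSO.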

Assay [4] can be described thus: ATG_Sox_CIS: Attagene CIS-FACTORIAL HepG2 Assay for human SRY-box transcription factor (SOX) (AID 2282960). As to conditions: HepG2 Attagene cis-factorial SOX reporter, mRNA; actives raise or lower the signal. An outline of the steps: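 Measures mRNA induction of a SOX1-associated reporter in HepG2 after 24 h dosing. Fluorescently labelled RT-PCR fragments are separated by capillary electrophoresis, and gain or loss relative to DMSO control is fitted.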

Assay [5] deals with Transcription factor Sp1 (Homo sapiens) (UniProt P08047). The assay is described as follows: ATG_Sp1_CIS: Attagene CIS-FACTORIAL HepG2 Assay for human Specificity Protein 1 (Sp1) (AID 2282961). Particulars: HepG2 Sp1 cis-reporter transcription, actives raise or lower the signal. The procedure, abridged:
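Cells: HepG2, transiently transfected with cis-regulated multiplexed reporters. Exposure: 24 h. Detection: reporter transcripts amplified, fluorescently labeled, restriction-digested and sized by capillary electrophoresis. Analysis: bidirectional fit relative to DMSO.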

Assay [6] has as its target Signal transducer and activator of transcription 3 (Homo sapiens) (UniProt P40763). The assay can be described thus: ATG_STAT3_CIS: Attagene CIS-FACTORIAL HepG2 Assay for human Signal Transducer and Activator of Transcription 3 (STAT3) (AID 2282963). As to conditions: HepG2, Attagene cis-factorial STAT3 reporter transcription; actives raise or lower the signal. An outline of the steps: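 Readout is reporter transcript quantified by RT-PCR and capillary electrophoresis, with 6-FAM primer extension and HpaI digestion. Total RNA is taken 24 h after dosing transiently transfected HepG2 carrying cis-regulated reporter units. Bidirectional fit against DMSO.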

Assay [7] can be described thus: ATG_TA_CIS: Attagene CIS-FACTORIAL HepG2 Assay for human TA Basal Promoter (AID 2282964). Particulars: HepG2 Attagene CIS-factorial TA basal promoter reporter; actives raise or lower the signal. An outline of the steps:
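Cis-factorial format in HepG2: reporters report endogenous factors, not chimeric Gal4 fusions. After 24 h treatment, reporter transcripts were measured by RT-PCR-capillary electrophoresis fluorescence, analysed bidirectionally versus DMSO.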

The nature of assay [8]: ATG_TCF_b_cat_CIS: Attagene CIS-FACTORIAL HepG2 Assay for human T-Cell-Factor with beta-catenin (TCF/b-cat) (AID 2282965). Particulars: HepG2 TCF/beta-catenin cis-reporter transcription, actives raise or lower the signal. The procedure, abridged:
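Endogenous transcription factor activity is captured through cis-promoter reporter constructs transiently introduced into human HepG2 liver cells. Induced reporter mRNA is measured after 24 h and fitted bidirectionally relative to DMSO.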

A short description of assay [9]: ATG_TAL_CIS: Attagene CIS-FACTORIAL HepG2 Assay for human TAL Basal Promoter (AID 2282966).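 Note: background control endpoint measuring basal TAL promoter reporter mRNA not a specific factor.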 Particulars: HepG2 Attagene cis-factorial TAL promoter reporter; actives raise or lower the signal. The procedure, abridged:
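After 24 hours of chemical exposure, transfected HepG2 cells yielded RNA that was converted to 6-FAM-labelled, HpaI-digested reporter fragments for capillary electrophoresis. Values derive from bidirectional fitting against DMSO controls.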

Assay [10] is described as follows: ATG_TGFb_CIS: Attagene CIS-FACTORIAL HepG2 Assay for human Transforming Growth Factor (TGF) (AID 2282967). As to conditions: HepG2 Attagene CIS TGFb reporter, mRNA transcription; actives raise or lower the signal. The procedure, abridged: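 Multiplexed cis-reporter HepG2 system, 24 h treatment; mRNA induction read by fluorescence after RT-PCR and CE; DMSO negative control, bidirectional curve fitting.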

A short description of assay [11]: ATG_VDRE_CIS: Attagene CIS-FACTORIAL HepG2 Assay for human Vitamin D Receptor Element (VDRE) (AID 2282968). Particulars: HepG2 VDRE cis-reporter transcription, actives raise or lower the signal. The procedure, abridged:
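Readout is VDRE-driven reporter mRNA reflecting endogenous factor activity in human HepG2 cells, sampled 24 h post-dose. Quantification used labelled RT-PCR products separated by capillary electrophoresis; bidirectional analysis relative to DMSO.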

Assay [12] concerns the target Nuclear receptor subfamily 1 group I member 3 (Homo sapiens) (UniProt Q14994). The assay is described as follows: ATG_CAR_TRANS: Attagene TRANS-FACTORIAL HepG2 Assay for human Constitutive Androstane Receptor (CAR) (AID 2282969; active = hit-call score of the fitted dose curve at least 0.9, where 1 is the maximum;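 note: activators raise reporter mRNA above DMSO so AC50 marks induction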). Particulars: HepG2 Attagene TRANS-FACTORIAL CAR reporter. An outline of the steps:
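Signal is reporter mRNA induction relative to DMSO, measured 24 h after dosing by RT-PCR with fluorescent primer extension and capillary electrophoresis. Human HepG2 liver cells carried transiently transfected chimeric NR-Gal4/GAL4-UAS reporter constructs.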

The target of assay [13] is Estrogen receptor (Homo sapiens) (UniProt P03372). The assay is described as follows: ATG_ERa_TRANS: Attagene TRANS-FACTORIAL HepG2 Assay for human Estrogen Receptor alpha (ERa) (AID 2282970; active = hit-call score of the fitted dose curve at least 0.9, where 1 is the maximum). Particulars: HepG2 Attagene TRANS ERa GAL4 reporter, mRNA. The procedure, abridged: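 Liver-derived HepG2 cells expressing chimeric nuclear receptor-Gal4 proteins from transient transfection were exposed for 24 hours. Gain of reporter mRNA signal versus DMSO, read by capillary electrophoresis of FAM-labelled PCR products, was recorded.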
Chain of Estrogen receptor (Homo sapiens) (P03372 whole entry, looked up, the tested form may be a part): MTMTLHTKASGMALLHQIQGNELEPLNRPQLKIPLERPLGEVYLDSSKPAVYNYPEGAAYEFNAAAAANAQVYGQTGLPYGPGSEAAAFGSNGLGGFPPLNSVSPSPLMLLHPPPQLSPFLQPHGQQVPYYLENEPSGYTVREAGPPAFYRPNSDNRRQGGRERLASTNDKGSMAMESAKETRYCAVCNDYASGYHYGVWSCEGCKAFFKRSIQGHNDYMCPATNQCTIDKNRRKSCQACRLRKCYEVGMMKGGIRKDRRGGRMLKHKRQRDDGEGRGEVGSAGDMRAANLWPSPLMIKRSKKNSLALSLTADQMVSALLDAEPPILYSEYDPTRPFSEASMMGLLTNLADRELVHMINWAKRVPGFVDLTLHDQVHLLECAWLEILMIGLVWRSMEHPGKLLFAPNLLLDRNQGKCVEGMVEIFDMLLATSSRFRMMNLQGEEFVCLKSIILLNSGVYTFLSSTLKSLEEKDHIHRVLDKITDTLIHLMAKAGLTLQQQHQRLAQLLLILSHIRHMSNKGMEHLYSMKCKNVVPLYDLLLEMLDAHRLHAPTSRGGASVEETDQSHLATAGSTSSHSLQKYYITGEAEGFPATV

Assay [14] deals with X-box-binding protein 1 (Homo sapiens) (UniProt P17861). The assay can be described thus: ATG_Xbp1_CIS: Attagene CIS-FACTORIAL HepG2 Assay for human X-box Binding Protein 1 (XBP1) (AID 2282972). As to conditions: HepG2 XBP1 cis-element reporter, Attagene multiplex; actives raise or lower the signal. An outline of the steps:
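Multiplexed cis-reporter readout in transfected HepG2 liver cells. Exposure lasted 24 hours. Activity in either direction was fitted against DMSO as negative control and baseline.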

Assay [15] is described as follows: ATG_GAL4_TRANS: Attagene TRANS-FACTORIAL HepG2 Assay for GAL4 (Internal Marker) (AID 2282976; active = hit-call score of the fitted dose curve at least 0.9, where 1 is the maximum). As to conditions: HepG2 Attagene TRANS GAL4 internal marker reporter. An outline of the steps:
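First, HepG2 cells were transfected with reporter units under GAL4-UAS control. Next, they were treated with chemical for 24 h. Finally, RNA was reverse-transcribed, PCR-amplified, FAM-labelled and resolved by capillary electrophoresis, with induction scored against DMSO.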

Assay [16] can be described thus: ATG_SREBP_CIS: Attagene CIS-FACTORIAL HepG2 Assay for human Sterol Regulatory Element Binding (SREBP) (AID 2282962). As to conditions: HepG2 Attagene cis-factorial SREBP reporter, mRNA; actives raise or lower the signal. The procedure, abridged:
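Endogenous factor activity is measured in HepG2 through multiplexed reporter units under cis-element control. Following a 24 h incubation, reporter transcripts are reverse-transcribed, PCR-amplified and sized by capillary electrophoresis; activity is fitted in both directions relative to DMSO.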

Assay [17] in a line: ATG_M_19_TRANS: Attagene TRANS-FACTORIAL HepG2 Assay for M19 Transcription Factor (Internal Marker) (AID 2282974; active = hit-call score of the fitted dose curve at least 0.9, where 1 is the maximum). Particulars: HepG2 Attagene TRANS-FACTORIAL M19 internal marker reporter. The procedure, abridged:
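Reporter mRNA induction was measured in transfected HepG2 cells 24 h after dosing. Endpoint fitted upward relative to DMSO and serves as a background control within the multiplexed TRANS panel.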

The target in assay [18] is Glucocorticoid receptor (Homo sapiens) (UniProt P04150). The assay is described as follows: ATG_GR_TRANS: Attagene TRANS-FACTORIAL HepG2 Assay for human Glucocorticoid Receptor (GR) (AID 2282978; active = hit-call score of the fitted dose curve at least 0.9, where 1 is the maximum;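 note: activators score as hits since higher reporter transcript over DMSO is fitted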). Particulars: HepG2 Attagene TRANS GR reporter, mRNA transcription. The procedure, abridged:
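Reporter transcript levels, detected by fluorescence after RT-PCR and capillary electrophoresis, served as the endpoint. HepG2 cells bearing transfected GAL4-UAS reporters responsive to NR-GAL4 chimeras were incubated with compound 24 h; DMSO defined baseline.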

Assay [19] concerns the target Steroid hormone receptor ERR1 (Homo sapiens) (UniProt P11474). The assay is described as follows: ATG_ERRa_TRANS: Attagene TRANS-FACTORIAL HepG2 Assay for human Estrogen-Related Receptor alpha (ERRa) (AID 2282971; active = hit-call score of the fitted dose curve at least 0.9, where 1 is the maximum). Particulars: HepG2 Attagene TRANS reporter, ERRa transactivation. An outline of the steps: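 Reporter transcript induction was quantified by RT-PCR and capillary electrophoresis of FAM-labelled, HpaI-cut products after 24 h treatment of HepG2 cells carrying transiently transfected GAL4-UAS reporter units and an exogenous ERRa-Gal4 fusion; activity scored as increase over DMSO.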

The target of assay [20] is Estrogen-related receptor gamma (Homo sapiens) (UniProt P62508). The assay is described as follows: ATG_ERRg_TRANS: Attagene TRANS-FACTORIAL HepG2 Assay for human Estrogen-Related Receptor gamma (ERRg) (AID 2282977; active = hit-call score of the fitted dose curve at least 0.9, where 1 is the maximum;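 note: hits increase reporter signal over DMSO so potencies reflect activators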). Particulars: HepG2 Attagene TRANS reporter, ERRg transactivation. An outline of the steps: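 Induction of reporter transcripts through a chimeric NR-Gal4 protein is quantified in transfected human HepG2 liver cells after 24 h chemical exposure, using RT-PCR with capillary electrophoresis detection and DMSO as baseline.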
Chain of Estrogen-related receptor gamma (Homo sapiens) (P62508 whole entry, looked up, the tested form may be a part): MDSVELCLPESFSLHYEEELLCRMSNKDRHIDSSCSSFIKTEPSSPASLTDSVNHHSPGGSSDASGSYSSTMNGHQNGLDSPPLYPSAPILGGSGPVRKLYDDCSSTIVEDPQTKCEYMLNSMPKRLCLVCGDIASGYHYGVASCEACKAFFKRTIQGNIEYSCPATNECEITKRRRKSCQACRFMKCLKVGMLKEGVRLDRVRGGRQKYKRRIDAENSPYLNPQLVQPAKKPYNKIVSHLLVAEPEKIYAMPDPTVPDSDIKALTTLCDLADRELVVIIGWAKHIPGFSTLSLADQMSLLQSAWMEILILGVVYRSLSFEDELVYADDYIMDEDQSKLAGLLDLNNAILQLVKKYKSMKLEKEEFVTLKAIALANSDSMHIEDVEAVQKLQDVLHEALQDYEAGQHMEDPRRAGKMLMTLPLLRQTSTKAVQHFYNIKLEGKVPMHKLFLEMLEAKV

Chain of Signal transducer and activator of transcription 3 (Homo sapiens) (P40763 whole entry, looked up): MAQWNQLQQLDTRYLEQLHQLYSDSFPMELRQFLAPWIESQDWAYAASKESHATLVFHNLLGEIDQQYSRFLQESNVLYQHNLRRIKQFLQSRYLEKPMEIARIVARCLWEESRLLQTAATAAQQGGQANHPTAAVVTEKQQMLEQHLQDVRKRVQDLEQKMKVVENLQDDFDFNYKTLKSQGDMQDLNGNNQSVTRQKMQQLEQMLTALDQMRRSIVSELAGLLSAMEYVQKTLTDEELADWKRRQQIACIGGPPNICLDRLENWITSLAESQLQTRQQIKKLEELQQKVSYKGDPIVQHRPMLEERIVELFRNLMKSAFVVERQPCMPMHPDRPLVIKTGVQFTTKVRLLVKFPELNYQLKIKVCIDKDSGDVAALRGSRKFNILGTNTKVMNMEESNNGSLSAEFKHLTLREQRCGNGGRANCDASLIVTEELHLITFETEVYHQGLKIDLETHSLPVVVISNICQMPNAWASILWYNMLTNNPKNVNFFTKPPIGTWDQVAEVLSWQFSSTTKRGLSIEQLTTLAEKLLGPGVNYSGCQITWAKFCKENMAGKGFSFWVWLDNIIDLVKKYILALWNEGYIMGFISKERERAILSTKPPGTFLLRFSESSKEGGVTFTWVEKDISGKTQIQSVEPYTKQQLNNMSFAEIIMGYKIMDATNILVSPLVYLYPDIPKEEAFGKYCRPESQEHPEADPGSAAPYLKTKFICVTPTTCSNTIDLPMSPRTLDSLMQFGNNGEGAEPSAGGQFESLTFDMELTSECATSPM
Chain of Transcription factor Sp1 (Homo sapiens) (P08047 whole entry, looked up): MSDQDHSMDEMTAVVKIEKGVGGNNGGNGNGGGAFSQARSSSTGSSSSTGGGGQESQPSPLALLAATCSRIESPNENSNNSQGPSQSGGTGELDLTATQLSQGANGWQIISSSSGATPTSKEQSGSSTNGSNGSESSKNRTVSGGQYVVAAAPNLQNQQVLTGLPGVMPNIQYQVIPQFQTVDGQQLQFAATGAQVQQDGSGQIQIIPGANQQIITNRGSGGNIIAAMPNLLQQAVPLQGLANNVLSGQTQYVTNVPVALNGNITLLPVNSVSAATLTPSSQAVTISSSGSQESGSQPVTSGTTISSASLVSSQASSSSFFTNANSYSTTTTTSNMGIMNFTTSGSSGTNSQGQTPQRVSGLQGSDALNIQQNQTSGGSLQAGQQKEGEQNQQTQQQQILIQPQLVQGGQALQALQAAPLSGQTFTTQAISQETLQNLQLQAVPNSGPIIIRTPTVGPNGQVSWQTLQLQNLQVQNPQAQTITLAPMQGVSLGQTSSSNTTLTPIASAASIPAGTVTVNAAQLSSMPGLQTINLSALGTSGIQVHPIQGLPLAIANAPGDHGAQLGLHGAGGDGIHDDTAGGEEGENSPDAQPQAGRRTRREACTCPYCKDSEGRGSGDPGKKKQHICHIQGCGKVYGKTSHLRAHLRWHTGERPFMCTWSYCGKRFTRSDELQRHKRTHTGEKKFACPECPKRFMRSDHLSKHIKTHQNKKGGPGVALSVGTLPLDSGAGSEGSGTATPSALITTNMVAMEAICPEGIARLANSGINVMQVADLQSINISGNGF
Chain of Steroid hormone receptor ERR1 (Homo sapiens) (P11474 whole entry, looked up, the tested form may be a part): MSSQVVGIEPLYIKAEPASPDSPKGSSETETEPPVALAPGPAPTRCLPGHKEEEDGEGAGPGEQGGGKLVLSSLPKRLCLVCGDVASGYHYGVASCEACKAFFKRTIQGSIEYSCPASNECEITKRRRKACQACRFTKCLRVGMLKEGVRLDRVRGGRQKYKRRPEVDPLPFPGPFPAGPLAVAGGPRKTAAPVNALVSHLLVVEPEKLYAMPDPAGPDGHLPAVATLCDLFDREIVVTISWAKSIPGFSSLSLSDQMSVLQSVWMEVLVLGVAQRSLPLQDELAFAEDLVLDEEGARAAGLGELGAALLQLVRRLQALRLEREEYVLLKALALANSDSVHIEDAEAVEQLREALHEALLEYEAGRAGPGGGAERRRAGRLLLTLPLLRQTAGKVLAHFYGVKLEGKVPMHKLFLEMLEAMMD
Chain of X-box-binding protein 1 (Homo sapiens) (P17861 whole entry, looked up): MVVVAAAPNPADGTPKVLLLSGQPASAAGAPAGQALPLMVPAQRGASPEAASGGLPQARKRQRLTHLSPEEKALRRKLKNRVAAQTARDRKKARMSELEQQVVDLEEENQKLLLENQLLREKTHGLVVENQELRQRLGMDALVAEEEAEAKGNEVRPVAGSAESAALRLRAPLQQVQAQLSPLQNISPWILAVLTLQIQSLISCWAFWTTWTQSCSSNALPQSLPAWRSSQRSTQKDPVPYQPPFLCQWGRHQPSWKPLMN
Chain of Nuclear receptor subfamily 1 group I member 3 (Homo sapiens) (Q14994 whole entry, looked up, the tested form may be a part): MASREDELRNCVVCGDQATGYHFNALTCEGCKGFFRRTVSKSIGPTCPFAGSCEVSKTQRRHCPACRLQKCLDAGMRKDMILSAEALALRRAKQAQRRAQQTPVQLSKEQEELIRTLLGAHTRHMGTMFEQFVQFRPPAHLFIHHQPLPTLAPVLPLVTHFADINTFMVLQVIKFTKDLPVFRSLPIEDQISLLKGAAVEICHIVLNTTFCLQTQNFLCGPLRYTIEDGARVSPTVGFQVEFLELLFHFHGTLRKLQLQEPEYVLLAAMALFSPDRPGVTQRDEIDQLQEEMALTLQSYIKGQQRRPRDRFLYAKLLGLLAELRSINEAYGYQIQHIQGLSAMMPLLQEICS
Chain of Glucocorticoid receptor (Homo sapiens) (P04150 whole entry, looked up, the tested form may be a part): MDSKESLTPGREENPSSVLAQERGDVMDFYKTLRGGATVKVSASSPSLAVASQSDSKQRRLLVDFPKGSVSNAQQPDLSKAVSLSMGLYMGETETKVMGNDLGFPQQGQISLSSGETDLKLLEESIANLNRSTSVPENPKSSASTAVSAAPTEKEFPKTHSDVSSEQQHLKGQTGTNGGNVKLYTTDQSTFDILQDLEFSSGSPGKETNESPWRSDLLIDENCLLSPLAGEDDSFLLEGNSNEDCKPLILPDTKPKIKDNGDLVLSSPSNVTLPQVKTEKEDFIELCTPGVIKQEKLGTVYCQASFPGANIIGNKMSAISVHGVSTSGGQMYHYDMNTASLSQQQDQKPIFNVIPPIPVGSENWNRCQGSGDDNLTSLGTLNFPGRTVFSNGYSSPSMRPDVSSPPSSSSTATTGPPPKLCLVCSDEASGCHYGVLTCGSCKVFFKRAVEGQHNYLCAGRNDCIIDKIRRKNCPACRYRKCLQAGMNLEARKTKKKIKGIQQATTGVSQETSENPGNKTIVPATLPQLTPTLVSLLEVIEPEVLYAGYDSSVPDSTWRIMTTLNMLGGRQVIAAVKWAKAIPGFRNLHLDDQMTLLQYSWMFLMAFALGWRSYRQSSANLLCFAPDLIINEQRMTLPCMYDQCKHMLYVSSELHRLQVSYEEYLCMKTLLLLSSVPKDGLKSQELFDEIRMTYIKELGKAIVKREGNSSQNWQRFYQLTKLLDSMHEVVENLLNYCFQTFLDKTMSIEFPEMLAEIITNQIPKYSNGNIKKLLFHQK

Turning to `O=C(F)C(F)(F)C(F)(F)C(F)(F)C(=O)F`, the compound was classed as inactive in assay [1], in [2], in assay [3], in assay [4], in [5] and in [6]. The compound was called inactive in assay [7], in assay [8], in [9], in [10], in [11] and in assay [12]. Besides, the compound was called inactive in assay [13], in [14] and in assay [15].
As usually defined, the AC50 is the concentration giving half of the maximal activity seen. With `C=CC(C)(CCC=C(C)C)OC(C)=O` (centres undefined), in [1], the half-maximal activity concentration (AC50) was 22.8 µM (active). Besides, the compound was classed as inactive in assay [2], in assay [3], in assay [4], in assay [16], in assay [6] and in assay [7]. Also, the result in assay [8], in assay [9], in assay [10], in [11], in assay [12] and in assay [13] was inactive. For the same compound, the outcome in assay [14], in assay [17], in [15] and in [18] was inactive.
Turning to `O=C1C=CC(=O)N1c1cccc(N2C(=O)C=CC2=O)c1`, the compound was classed as inactive in assay [1], in assay [2], in [3], in assay [4], in [5] and in assay [16]. For the same compound, the result in assay [7], in assay [9], in [10], in assay [11], in [13] and in assay [19] was inactive. The outcome in [14] and in assay [20] was inactive.
As to `O=C(Nc1cccc([N+](=O)[O-])c1)c1cc2ccccc2cc1O`, the AC50 in assay [1] was 6.79 µM (active); in assay [2], 4.22 µM (active); in assay [3], 5.99 µM (active); in assay [10], 48.1 µM (active). The call in assay [4], in assay [5], in assay [16], in [7], in assay [8] and in assay [9] was inactive. Also, the call in assay [11], in assay [12], in assay [13], in [19], in [14] and in [17] was inactive. For the same compound, the result in assay [20] was inactive.
Take `C=CC(=O)OCCC(F)(F)C(F)(F)C(F)(F)C(F)(F)C(F)(F)C(F)(F)C(F)(F)C(F)(F)F`: the outcome in assay [1], in assay [2], in assay [3], in [4], in [5] and in assay [16] was inactive. In addition, the outcome in [7], in assay [8], in [9], in assay [10], in assay [11] and in [12] was inactive. Moreover, the call in assay [19], in [14] and in [17] was inactive.
Consider `COc1ccc(C#N)cc1`, for which the result in assay [1], in assay [2], in assay [3], in assay [4], in assay [5] and in [7] was inactive. In addition, the compound was called inactive in assay [8], in assay [9], in [10], in assay [11], in [12] and in assay [13]. For the same compound, the compound was called inactive in assay [14], in assay [15] and in [18].
Turning to `C=CCOCC(CO)(CO)CO`, in assay [1], the concentration at half-maximal activity (AC50) is 25.3 µM (active). For the same compound, the result in assay [2], in [3], in assay [4], in assay [5], in assay [6] and in assay [7] was inactive. Also, the compound was called inactive in assay [8], in assay [9], in assay [10], in [11], in [12] and in assay [14]. The call in assay [17], in assay [20] and in assay [18] was inactive.
